# Most compounds without a hit are left out; they make up all but 1.7% or so of the library.
# PLK1 kinase inh: inhibitors of human PLK1 kinase. inhibition, % at 10 µM. recombinant PLK1 kinase, TR-FRET peptide phosphorylation. actives 0.53% (n = 97,000). P53350;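 active = inhibition of 50% or more in the single-concentration screen; inactive = inhibition below 50%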;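 also: 0% = DMSO max control and 100% = H-89 dihydrochloride min control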
# Target sequence (P53350 whole entry, looked up): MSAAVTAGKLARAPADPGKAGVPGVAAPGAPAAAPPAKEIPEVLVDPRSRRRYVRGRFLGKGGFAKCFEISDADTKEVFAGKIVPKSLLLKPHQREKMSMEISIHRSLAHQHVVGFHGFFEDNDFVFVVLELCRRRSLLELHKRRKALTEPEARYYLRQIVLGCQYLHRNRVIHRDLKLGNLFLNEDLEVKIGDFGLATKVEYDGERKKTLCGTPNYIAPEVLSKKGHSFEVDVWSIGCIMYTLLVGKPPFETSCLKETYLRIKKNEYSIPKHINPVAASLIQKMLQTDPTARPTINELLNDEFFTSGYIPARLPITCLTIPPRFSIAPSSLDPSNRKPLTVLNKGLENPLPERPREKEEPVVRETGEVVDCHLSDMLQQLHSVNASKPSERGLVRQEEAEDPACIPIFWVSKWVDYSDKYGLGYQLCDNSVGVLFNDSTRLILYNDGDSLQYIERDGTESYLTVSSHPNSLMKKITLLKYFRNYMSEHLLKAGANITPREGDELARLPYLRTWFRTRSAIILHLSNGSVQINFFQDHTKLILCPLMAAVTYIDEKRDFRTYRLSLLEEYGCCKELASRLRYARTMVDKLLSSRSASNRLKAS
# PTPN22 inh 2: inhibitors of human LYP (PTPN22) phosphatase; recombinant LYP catalytic domain, DiFMUP fluorescence; inhibition, % at 2 µM; actives 0.21% (n = 96,000); AID 640;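 active = inhibition at 2 µM at or above a set limit, the screen mean plus 3 SD, cut at about 24% in these data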;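 also: 0% = DMSO with enzyme and 100% = enzyme fully blocked by orthovanadate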
# Pyk2 oligo antag: antagonists of human Pyk2 oligomerization; Q14289; Q293 cells, Pyk2 FERM NanoBiT luminescence; active compounds read low; z-score (the deposit names both 25 µM and 10 µM); actives 0.83% (n = 99,000);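 active = Z-score of -3 or lower, scaled per plate to the spread of control and sample wells; inactive = z-score above -3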;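 also: negative z-score means lost luminescence so less FERM oligomerization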
# PTPN22 act: LYP (human) phosphatase activation | Q9Y2R2 | recombinant LYP, DiFMUP fluorescence; 0 = plate median, 100 = signal doubled | activation, % at 2 µM | actives 0.11% (n = 96,000) | AID 697;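 active = activation at 2 µM above a set limit, the mean plus 5 SD, cut at about 37% in these data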
# Plk1 PBD FP: inhibitors of human Plk1 polo box domain binding. P53350. Plk1 PBD phosphopeptide binding, fluorescence polarization. inhibition, %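 (tested at about 20 µM)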. actives 0.13% (n = 97,000). AID 693; in the data active = inhibition above about 34%, passing the limit was not always enough
# PLK1 inh conf: PLK1 (human) kinase inhibition, confirmed; shares compounds with PLK1 kinase inh; recombinant PLK1 kinase, TR-FRET peptide phosphorylation; inhibition, % at 10 µM; actives 20% (n = 210); AID 744;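 active = inhibition at or above 50% in each of two repeat confirmation tests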;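 also: 0% = DMSO max control and 100% = H-89 kinase-blocked min control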
# TR-FRET interf: counter-screen for Plk1 inhibitors: compound assay interference; shares compounds with PLK1 kinase inh; Plk1 TR-FRET assay interference, compound added post-reaction; inhibition (interference), % at 10 µM; 210 tested, under 10 active; AID 756;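 active = both duplicate runs show 50% or greater inhibition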;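 also: 0% = DMSO max control and 100% = H-89 min control inhibited reaction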
# * marks the source's active call; other numbers are inactive results; nt = no result shown.
SMILES,PLK1 kinase inh,PTPN22 inh 2,Pyk2 oligo antag,PTPN22 act,Plk1 PBD FP,others
Cc1onc(-c2ccccc2)c1C(=O)NC(C)C,78*,nt,nt,nt,-6,PLK1 inh conf=-4;TR-FRET interf=-47
N#Cc1c(NC(=O)CSc2n[nH]c(N)n2)oc(-c2ccccc2)c1-c1ccccc1,1,8,-3.4*,-4,3,
COc1ccccc1NS(=O)(=O)c1cc([N+](=O)[O-])ccc1N/N=C/c1c(C)[nH]c2ccccc12,-9,-2,-3.1*,3,7,
CCn1c(SCC(=O)Nc2nc(C)c(C(=O)OC)s2)nnc1C(C)C,-5,-4,0.98,2,7,
COc1ccc(-c2nnc(SCC(=O)NC(=O)NCc3ccco3)o2)cc1,-13,2,1.8,-3,-12,
CCN(CC)Cc1c(O)ccc2c(=O)c(-c3ccc4c(c3)OCCO4)coc12,-10,-8,-1.6,12,10,
O=C(CSc1nnnn1-c1cccc2c1CCCC2)N1CCCCC1,8,-1,0.2,1,11,
Cc1cccc(NC(=O)NCCN2C(=O)C3C4C=CC(C4)C3C2=O)c1 (stereo not given),73*,nt,nt,nt,2,PLK1 inh conf=-6;TR-FRET interf=-53
C=C(C)c1cccc(C(C)(C)NC(=O)N2CCN(c3ccccn3)CC2)c1,74*,nt,nt,nt,8,PLK1 inh conf=-9;TR-FRET interf=-58
O=C1N/C(=N/NC(=O)c2cccc3ccccc23)S/C1=C\c1ccccc1OCc1ccccc1,-10,10,-3*,-8,-11,
CCc1ccccc1N1CC23C=CC(O2)C(C(=O)OCC(C)C)C3C1=O (stereo not given),72*,nt,nt,nt,6,PLK1 inh conf=-9;TR-FRET interf=-52
COCCn1c(SCC(=O)Nc2nnc(C)s2)nnc1-c1c[nH]c2ccccc12,-8,0,-0.31,-3,-11,
COc1ccc(OC)c(NC2c3ccccc3C(=O)N2c2cccnc2)c1 (stereo not given),-1,-6,nt,6,3,
Cn1c(NC(=O)c2ccccc2C(F)(F)F)cc(=O)n(C)c1=O,76*,nt,nt,nt,0,PLK1 inh conf=4;TR-FRET interf=-59
Cn1c(N2CCOCC2)nc(-c2ccccc2)c1-c1ccccc1,-6,-16,-0.29,16,8,
Cc1oc(-c2ccc(Cl)cc2)nc1CN1CCC(C(=O)NCCCN2CCCC2=O)CC1,-29,-8,nt,5,-14,
CCOC(=O)C1CCCN(c2c(Nc3ccc(OCC)cc3)c(=O)c2=O)C1 (stereo not given),-15,-16,nt,12,-14,
O=C(CN(Cc1ccccc1)S(=O)(=O)c1ccc(Br)cc1)NCc1ccco1,85*,-10,-0.99,8,12,PLK1 inh conf=-8;TR-FRET interf=-58
CC1CCc2c(sc(NC(=O)c3ccc(Cn4cc([N+](=O)[O-])cn4)o3)c2C#N)C1 (stereo not given),-8,25*,-0.58,-22,-6,
CCCNC(=O)CS(=O)Cc1nc(-c2cccc(OC)c2)oc1C (stereo not given),-6,-2,nt,1,-10,
O=C(CSc1nc(-c2ccccc2)c(-c2ccccc2)[nH]1)Nc1nccs1,61*,12,-2.5,-8,-14,
Cc1cc(C)c(NC(=O)C(C)Sc2nnc(-c3ccco3)n2-c2ccccc2)c(C)c1 (stereo not given),5,4,nt,-1,5,
COCCOC(=O)c1c(C)oc2ccc(OC(=O)c3c(OC)cccc3OC)cc12,-19,-3,-2,0,1,
COc1ccc(C(=O)N2CCOCC2)cc1Br,130*,-1,0.2,-3,-28,PLK1 inh conf=-12;TR-FRET interf=-49
CNc1nc(SCc2ccc(C)cc2)nc2c1CCCC2,-7,-4,-0.66,7,8,
SMILES,PLK1 kinase inh,PTPN22 inh 2,Pyk2 oligo antag,PTPN22 act,Plk1 PBD FP,others
CCCCn1c2nc3ccccc3nc2c2c(=O)n(C(C)CC)cnc21 (stereo not given),-14,-8,-3.1*,8,15,
CCOc1cc(-c2c(C#N)c(N)nc3c2CCCC3C)ccc1O (stereo not given),-2,2,-3.1*,-3,2,
CN(CCNC(=O)c1cn(C)c2ccc(S(=O)(=O)N(C)C)cc2c1=O)CCc1ccccc1,75*,nt,nt,nt,1,PLK1 inh conf=-5;TR-FRET interf=-49
CCc1ccc(N(CC(=O)NC2CCCCC2)S(=O)(=O)c2c(C)noc2C)cc1,74*,nt,nt,nt,12,PLK1 inh conf=-8;TR-FRET interf=-59
Cc1ccc(-c2noc(C3CCCN(C(=O)c4c(F)cccc4F)C3)n2)cc1 (stereo not given),125*,-6,-1.8,4,18,PLK1 inh conf=-7;TR-FRET interf=-52
c1ccc2c(N3CCCCC3)nc(N3CCCCC3)nc2c1,1,-10,0.83,7,1,
CCC(C)(C)NC(=O)C(c1ccco1)N(C(=O)CNC(=O)c1cccs1)c1cccnc1 (stereo not given),109*,-2,-0.87,1,-21,PLK1 inh conf=-14;TR-FRET interf=-62
O=C(Cn1cnc2ccccc21)Nc1ccc(C(=O)O)cc1,-5,33*,0.98,-35,5,
C=CCc1cc(C)ccc1OCCn1ccnc1,86*,0,1.3,2,9,PLK1 inh conf=-7;TR-FRET interf=-61
O=C(Nc1ccc2c(c1)C(=O)N(CC1CCCO1)C2=O)c1cccc(Br)c1 (stereo not given),0,9,-3.1*,-8,-17,
O=C(c1ccccc1)c1coc2ccc(O)c(Cl)c12,23,0,-1.2,-2,-12,
Cc1nc2cc(C(=O)O)ccc2n1-c1ccccc1,69*,nt,nt,nt,-2,
C=CCn1c(SCC(=O)Nc2sccc2C(N)=O)nc2sc(CC)cc2c1=O,-5,4,-3.5*,0,11,
CCCCOC(=O)C1[C@H]2C(=O)N(c3ccccc3CC)C[C@]23C=C[C@H]1O3 (stereo not given in full),-6,5,-0.77,-6,-24,
Cc1ccc(C)c(OCC(=O)Nc2nc3ccc([N+](=O)[O-])cc3s2)c1C,-9,2,-0.79,3,13,
Nc1[nH]ncc1N=Nc1ccc(Cl)cc1,83*,-3,-0.88,2,-6,PLK1 inh conf=75*;TR-FRET interf=-59
CCCCCCCCOC(=O)CCn1[nH]c(=O)c2ccccc2c1=O,-10,1,0.21,2,8,
O=[N+]([O-])c1ccccc1CNC(Cc1ccccc1)c1ccccc1 (stereo not given),-12,8,-0.5,-8,1,
COc1ccc(N2CC(C(=O)NC3CC(C)(C)NC(C)(C)C3)CC2=O)cc1 (stereo not given),70*,nt,nt,nt,10,PLK1 inh conf=-8;TR-FRET interf=-50
c1ccc(-c2nn3c(Cn4cnc5ccccc54)nnc3s2)cc1,-12,-1,-0.03,0,-2,
COCCn1nnnc1C(c1ccc(OC)cc1OC)N1CCN(c2ccccc2F)CC1 (stereo not given),-3,-1,-4.4*,-1,-6,
NC(=O)CSc1nnc(-c2ccncc2)n1-c1ccc(Cl)cc1,73*,nt,nt,nt,0,PLK1 inh conf=-9;TR-FRET interf=-49
COC(=O)c1ccc(CSc2nnc(-c3c[nH]c4ccccc34)n2C)o1,71*,nt,nt,nt,5,PLK1 inh conf=-13;TR-FRET interf=-55
